About 83,000 compounds went through this panel and 20% of them were active in at least one assay; those are over-represented in the sample as a whole.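 The endpoint reported here, percent growth, reads 100 for growth as untreated, 0 for no net growth and -100 for all cells dead.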 Calls of active or inactive are those of the source. Rule for the calls: active = growth percent below 10; inactive = the rest.
Columns and labels:
Assay in all cases: NCI-60 one-dose screen, 48 h (100 = growth as untreated, 0 = no growth, -100 = all killed)
Settings in all cases: 10 µM unless noted
T-47D breast = system: T-47D breast
BT-549 breast = system: BT-549 breast
MDA-MB-435 melanoma = system: MDA-MB-435 melanoma
SW-620 colon = system: SW-620 colon
MCF7 breast = system: MCF7 breast
HCT-116 colon = system: HCT-116 colon
HCC-2998 colon = system: HCC-2998 colon
KM12 colon = system: KM12 colon

Measured: growth

O=C1c2cccnc2C(=O)c2c1c(C(=O)OCCN1CCCCC1)c1ccccn21
active: T-47D breast 4.01% | MDA-MB-435 melanoma -5.97% | SW-620 colon -13.6% | MCF7 breast -43.3% | HCT-116 colon -8.36% | HCC-2998 colon -46.6% | KM12 colon 8.77%
inactive: BT-549 breast 20.1%

O=C(O)c1ccc2c(c1Sc1ccccc1)C(=O)c1ccccc1C2=O
inactive: T-47D breast 98.6% | BT-549 breast 83.8% | MDA-MB-435 melanoma 73.1% | SW-620 colon 121% | MCF7 breast 95.4% | HCT-116 colon 98.5% | HCC-2998 colon 105% | KM12 colon 101%

C[C@]12C[C@@H](c3ccoc3)OC(=O)[C@@H]1CC[C@]1(C)[C@@H]2CC[C@@H](O)[C@]1(C)O
inactive: T-47D breast 82.6% | BT-549 breast 106% | MDA-MB-435 melanoma 57.4% | SW-620 colon 63.2% | MCF7 breast 108% | HCT-116 colon 90.5% | HCC-2998 colon 95.8% | KM12 colon 102%

Cc1ccc2c(NCCCN(C)C)c3c(C)nn(C)c3nc2c1
active: MCF7 breast 5.14%
inactive: T-47D breast 44.8% | BT-549 breast 54.3% | MDA-MB-435 melanoma 37.1% | SW-620 colon 23.5% | HCT-116 colon 20.2% | HCC-2998 colon 59.3% | KM12 colon 32.8%

CC[C@]12C=CCN3CC[C@@]4(c5ccc(OC)cc5N(C)[C@H]4[C@@](O)(C(=O)OC)[C@@H]1OC(=O)CCC(=O)N[C@@H](Cc1c[nH]c4ccccc14)C(=O)OC)[C@@H]32
inactive: T-47D breast 67.8% | BT-549 breast 115% | MDA-MB-435 melanoma 95.3% | SW-620 colon 96.4% | MCF7 breast 90% | HCT-116 colon 100% | HCC-2998 colon 70.6% | KM12 colon 106%

COc1cc(NCCCCCN=C(N)NC(N)=NC(C)C)c2ncccc2c1
active: BT-549 breast -0.951% | MCF7 breast -91.6% | HCT-116 colon -4.52% | KM12 colon 3.06%
inactive: T-47D breast 24.6% | MDA-MB-435 melanoma 69.2% | SW-620 colon 25.2% | HCC-2998 colon 11%

CN(C)CCCC(=O)Nc1ccc(Cn2nnc3c2C(=O)c2nnn(Cc4ccc(NC(=O)CCCN(C)C)cc4)c2C3=O)cc1
inactive: BT-549 breast 80.5% | SW-620 colon 52.3% | HCC-2998 colon 59.3% | KM12 colon 81.4%
active: T-47D breast -5.44% | MDA-MB-435 melanoma -83.7% | MCF7 breast -40% | HCT-116 colon 6.95%

Cc1ccc(-c2nc(/C=N/Nc3cc(C)nc4ccc(Cl)cc34)c(C)o2)cc1
inactive: BT-549 breast 97%
active: T-47D breast -74.4% | MDA-MB-435 melanoma -95.6% | SW-620 colon -70.2% | MCF7 breast -84.4% | HCT-116 colon -54.3% | HCC-2998 colon -53.3% | KM12 colon -58.3%

CC(C)[C@@H]1CC[C@]2(C(=O)NCCCCN=C(N)N)CC[C@]3(C)[C@H](CC[C@@H]4[C@@]5(C)CCC(=O)C(C)(C)[C@@H]5CC[C@]43C)[C@@H]12
inactive: T-47D breast 37.4% | BT-549 breast 90.5% | MDA-MB-435 melanoma 56.2% | SW-620 colon 71.3% | MCF7 breast 33.5% | HCT-116 colon 72.9% | HCC-2998 colon 53.7% | KM12 colon 40.9%

O=S(=O)(Nc1ccc(F)c(Cl)c1)c1ccc(-c2cnc(C3CC3)o2)cc1
active: MDA-MB-435 melanoma 2.08%
inactive: T-47D breast 27.4% | BT-549 breast 36.3% | SW-620 colon 17.3% | MCF7 breast 15.5% | HCT-116 colon 19.7% | HCC-2998 colon 32% | KM12 colon 30.8%

O=C(N/N=C/c1ccc(O)cc1O)c1cccnc1
active: MCF7 breast 7.27%
inactive: T-47D breast 26.9% | BT-549 breast 59.5% | MDA-MB-435 melanoma 63.8% | SW-620 colon 44.6% | HCT-116 colon 29.8% | HCC-2998 colon 35.1% | KM12 colon 58.3%

COc1cc(-c2cnc3nonc3n2)c(OC)c2c1OCO2
inactive: T-47D breast 85.4% | BT-549 breast 105% | MDA-MB-435 melanoma 111% | SW-620 colon 101% | MCF7 breast 81.3% | HCT-116 colon 99.1% | HCC-2998 colon 102% | KM12 colon 103%

Cc1cc2cc3cc(C)c(N(C)C)cc3[n+](C)c2cc1N(C)C
active: BT-549 breast -28.7% | KM12 colon 3.5%
inactive: T-47D breast 16.4% | MDA-MB-435 melanoma 35.3% | SW-620 colon 14.6% | MCF7 breast 14% | HCT-116 colon 12.6% | HCC-2998 colon 25.6%

CNc1cc2nc3cc(NC)c(C)cc3cc2cc1C
inactive: BT-549 breast 20.6% | MDA-MB-435 melanoma 41.7% | HCC-2998 colon 18.7%
active: T-47D breast 7.86% | SW-620 colon 8.75% | MCF7 breast 3.03% | HCT-116 colon 5.54% | KM12 colon -40.7%

CC/C(=C(\c1ccc(O)cc1)c1ccc(OCCN(C)CCN(C)C(=O)CCCCC(=O)c2c(C)[nH]c(/C=C3\N=C(c4ccc[nH]4)C=C3OC)c2C)cc1)c1ccccc1
inactive: T-47D breast 62.4% | BT-549 breast 91.5% | MDA-MB-435 melanoma 88% | SW-620 colon 88% | MCF7 breast 41.3% | HCT-116 colon 56.3% | HCC-2998 colon 97% | KM12 colon 68.6%

C=C1CCC2C3(C)COC(c4ccc(SC)cc4)OC3CCC2(C)C1C/C=C1/C(=O)OCC1O (stereo unspecified)
inactive: T-47D breast 23.6% | BT-549 breast 64.6% | MDA-MB-435 melanoma 61.3% | SW-620 colon 10.6% | MCF7 breast 27.7% | HCT-116 colon 11.2% | HCC-2998 colon 90.5% | KM12 colon 44.3%

O=C1/C(=C/c2ccccc2)CN(CCC(=O)N2C/C(=C\c3ccccc3)C(=O)/C(=C/c3ccccc3)C2)C/C1=C\c1ccccc1
active: MDA-MB-435 melanoma -40.7% | SW-620 colon 7.07% | MCF7 breast -2.24% | HCT-116 colon -60.6%
inactive: T-47D breast 26.6% | BT-549 breast 56.3% | HCC-2998 colon 26.7% | KM12 colon 10.1%

CN1CCCCC1CCN1c2ccccc2Sc2ccc(Cl)cc21 (stereo unspecified)
inactive: T-47D breast 71.1% | BT-549 breast 73.8% | MDA-MB-435 melanoma 27% | SW-620 colon 73.4% | MCF7 breast 21.6% | HCT-116 colon 30.6% | HCC-2998 colon 61.1% | KM12 colon 60%

NCc1cn2cc(Cl)sc2n1
inactive: T-47D breast 111% | BT-549 breast 111% | MDA-MB-435 melanoma 113% | SW-620 colon 106% | MCF7 breast 95% | HCT-116 colon 107% | HCC-2998 colon 102% | KM12 colon 106%

O=C1Nc2ccccc2C12CC(c1ccccc1)=NN2 (stereo unspecified)
active: MDA-MB-435 melanoma -24.9%
inactive: T-47D breast 60% | BT-549 breast 64.4% | SW-620 colon 27.7% | MCF7 breast 19.1% | HCT-116 colon 29.4% | HCC-2998 colon 75.6% | KM12 colon 43.3%

CCC(c1ccccc1)C(CC)c1ccc(O)c(O)c1 (stereo unspecified)
inactive: T-47D breast 80.5% | BT-549 breast 110% | MDA-MB-435 melanoma 95% | SW-620 colon 97.3% | MCF7 breast 98.7% | HCT-116 colon 88.2% | HCC-2998 colon 97.5% | KM12 colon 90.9%

O=C(Nc1ccc(F)cc1)Nc1ccc(CCO)cc1
inactive: T-47D breast 104% | BT-549 breast 108% | MDA-MB-435 melanoma 97.4% | SW-620 colon 108% | MCF7 breast 109% | HCT-116 colon 94.7% | HCC-2998 colon 108% | KM12 colon 108%

C=C1CCC2C3(C)COC(c4cccc(Cl)c4)OC3CCC2(C)C1/C=C/C1=CCOC1=O (stereo unspecified)
inactive: T-47D breast 27.7% | BT-549 breast 55.9% | MDA-MB-435 melanoma 79.4% | SW-620 colon 78.4% | MCF7 breast 42% | HCT-116 colon 28.9% | HCC-2998 colon 39.9% | KM12 colon 74.3%

CCCCCCCCCCCCCCCC[N+]1(CC)CCCC1
inactive: T-47D breast 18.6%
active: BT-549 breast -25.8% | MDA-MB-435 melanoma -60.6% | SW-620 colon -8.83% | MCF7 breast -18.2% | HCT-116 colon -46.4% | HCC-2998 colon -59.5% | KM12 colon -90.6%

C/C(Cc1ccc(Cl)cc1)=C(\c1ccc(OCCN2CCCCCC2)cc1)c1ccc(OC(=O)Cc2ccccc2)cc1
inactive: T-47D breast 57.6% | BT-549 breast 89.3% | MDA-MB-435 melanoma 46.3% | SW-620 colon 57.4% | MCF7 breast 18.6% | HCT-116 colon 38.2% | HCC-2998 colon 22.3% | KM12 colon 50.2%

Oc1ccccc1/C=N/Nc1ccc2ccccc2n1
active: MCF7 breast -18%
inactive: T-47D breast 21.8% | BT-549 breast 66.8% | MDA-MB-435 melanoma 65.2% | SW-620 colon 34% | HCT-116 colon 22.3% | HCC-2998 colon 68.6% | KM12 colon 46.3%

CC#CC#Cc1cccc(=O)o1
inactive: T-47D breast 59.9% | BT-549 breast 38.1% | MDA-MB-435 melanoma 15.2% | SW-620 colon 27.3% | MCF7 breast 29% | HCT-116 colon 30.9% | HCC-2998 colon 95.8% | KM12 colon 58.8%

Clc1cccc(Nc2nc(Nc3cnc4ccccc4c3)c3[nH]cnc3n2)c1
inactive: T-47D breast 53.7% | BT-549 breast 73.7% | MDA-MB-435 melanoma 84.4% | SW-620 colon 98.1% | MCF7 breast 64.9% | HCT-116 colon 76.4% | HCC-2998 colon 100% | KM12 colon 92.8%

COc1nc2c(cc1S(=O)(=O)c1ccccc1)CCc1c-2cnn1-c1ccc(Cl)cc1
inactive: T-47D breast 83.2% | BT-549 breast 109% | MDA-MB-435 melanoma 90.8% | SW-620 colon 93.1% | MCF7 breast 95.2% | HCT-116 colon 88.1% | HCC-2998 colon 92.9% | KM12 colon 109%

S=c1[nH]nc(CSc2ncnc3c2c(-c2ccccc2)cn3-c2ccc(Cl)cc2)o1
inactive: T-47D breast 90.6% | BT-549 breast 107% | MDA-MB-435 melanoma 104% | SW-620 colon 95.2% | MCF7 breast 93.7% | HCT-116 colon 93.8% | HCC-2998 colon 104% | KM12 colon 98.7%

Cc1csc2ccc(Cl)cc12
inactive: T-47D breast 104% | BT-549 breast 104% | MDA-MB-435 melanoma 103% | SW-620 colon 102% | MCF7 breast 98.3% | HCT-116 colon 106% | HCC-2998 colon 109% | KM12 colon 111%

C=C1C(=O)O[C@H]2[C@H]1CC/C(Cn1cc(Cn3ccc4ccccc43)nn1)=C\CC[C@@]1(C)O[C@@H]21
active: T-47D breast -17.9% | SW-620 colon -77.1% | MCF7 breast -73.9% | HCT-116 colon -89.5%
inactive: BT-549 breast 58.7% | MDA-MB-435 melanoma 19.9% | HCC-2998 colon 69% | KM12 colon 66.5%

From PubChem BioAssay (NCI)
